# Records with an inconclusive call do not appear. Active and inactive are the calls of the source. How the source made its calls, unless noted: active means hit-call score of the fitted dose curve at least 0.9, where 1 is the maximum; inconclusive means response in the unintended direction; inactive means score below 0.9.
# Key:
# [1] = target: Retinoic acid receptor RXR-alpha (Homo sapiens) (UniProt P19793); experiment: ATG_RXRa_TRANS: Attagene TRANS-FACTORIAL HepG2 Assay for human Retinoid X Receptor alpha (RXRa) (AID 2283012)
# In short: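 Chimeric NR-GAL4 trans-activation in HepG2, 24 h treatment; reporter transcripts quantified by fluorescence on capillary electrophoresis, analysed for upward change from DMSO.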
# [2] = target: human Thyroid Receptor alpha (THRa1), THRA (gene 7067) (UniProt P10827); experiment: ATG_THRa1_TRANS: Attagene TRANS-FACTORIAL HepG2 Assay for human Thyroid Receptor alpha (THRa1) (AID 2283014)
# In short: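 HepG2 cells transiently transfected with multiplexed GAL4-UAS reporter units for exogenous chimeric THRa1-Gal4; reporter mRNA measured 24 h after dosing by RT-PCR, 6-FAM labelling, HpaI digestion and capillary electrophoresis. Gain-of-signal fitted versus DMSO baseline.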
# [3] = read-out: E-selectin (Homo sapiens) (UniProt P16581); experiment: BSK_3C_Eselectin: BioMAP Diversity Plus: 3C Assay for Eselectin Biomarker Activity (AID 2283015; active means hit-call score of the fitted dose curve at least 0.9, where 1 is the maximum; inactive means score below 0.9;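 on outcome: cell surface E-selectin protein quantified by ELISA 24 h after dosing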); conditions: primary human endothelial cells (HUVEC); actives raise or lower the signal
# In short: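 Primary human umbilical vein endothelial cells (3C system) were dosed with chemical and cell-surface E-selectin measured by ELISA 24 h later. Bidirectional curve fitting used DMSO as negative control and baseline.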
# [4] = read-out: Interleukin-1 alpha (IL1a), IL1A (gene 3552); experiment: BSK_BE3C_IL1a: BioMAP Diversity Plus: BE3C Assay for Interleukin-1 alpha (IL1a) Biomarker Activity (AID 2283016; active means hit-call score of the fitted dose curve at least 0.9, where 1 is the maximum; inactive means score below 0.9); conditions: primary human bronchial epithelial cells; actives raise or lower the signal
# In short: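 Measured in human lung primary bronchial epithelial cells: IL-1a by ELISA at 24 h after dosing, with bidirectional fitting against DMSO.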
# [5] = read-out: Monocyte Chemoattractant Protein-1 (MCP1), CCL2 (gene 6347); experiment: BSK_3C_MCP1: BioMAP Diversity Plus: 3C Assay for Monocyte Chemoattractant Protein-1 (MCP1) Biomarker Activity (AID 2283017; active means hit-call score of the fitted dose curve at least 0.9, where 1 is the maximum; inactive means score below 0.9); conditions: primary human endothelial cells (HUVEC); actives raise or lower the signal
# In short: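 Primary human umbilical vein endothelial cells (3C system) were exposed to test chemical for 24 h, after which MCP-1 was quantified by ELISA. Activity was fitted bidirectionally against DMSO as negative control and baseline.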
# [6] = read-out: Human Leukocyte Antigen - DR isotype (HLADR), HLA-DRA (gene 3122); experiment: BSK_3C_HLADR: BioMAP Diversity Plus: 3C Assay for Human Leukocyte Antigen - DR isotype (HLADR) Biomarker Activity (AID 2283019; active means hit-call score of the fitted dose curve at least 0.9, where 1 is the maximum; inactive means score below 0.9;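 on outcome: ELISA of cell-surface HLA-DR on HUVEC 24 h after dosing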); conditions: primary human endothelial cells (HUVEC); actives raise or lower the signal
# In short: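 Primary human umbilical vein endothelial cells (3C system) were dosed with compound and cell-surface HLA-DR was quantified by ELISA at 24 h. Activity was fitted bidirectionally against DMSO as negative control and baseline.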
# [7] = read-out: Interleukin-8 (IL8), CXCL8 (gene 3576); experiment: BSK_3C_IL8: BioMAP Diversity Plus: 3C Assay for Interleukin-8 (IL8) Biomarker Activity (AID 2283020; active means hit-call score of the fitted dose curve at least 0.9, where 1 is the maximum; inactive means score below 0.9); conditions: primary human endothelial cells (HUVEC); actives raise or lower the signal
# In short: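 Using DMSO-treated wells as the baseline, bidirectional curve fitting was applied to ELISA-measured IL-8 from human umbilical vein endothelial cultures sampled 24 h after compound addition.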
# [8] = read-out: Monokine induced gamma interferon (MIG), CXCL9 (gene 4283); experiment: BSK_3C_MIG: BioMAP Diversity Plus: 3C Assay for Monokine induced gamma interferon (MIG) Biomarker Activity (AID 2283021; active means hit-call score of the fitted dose curve at least 0.9, where 1 is the maximum; inactive means score below 0.9;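 on AC50: MIG protein level measured by immunoassay in the treated endothelial cultures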); conditions: primary human endothelial cells (HUVEC); actives raise or lower the signal
# In short: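 ELISA-measured MIG in dosed HUVEC 3C cultures at 24 h, analysed by bidirectional fitting with DMSO defining baseline activity.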
# [9] = target: human Retinoid X Receptor beta (RXRb), RXRB (gene 6257) (UniProt P28702); experiment: ATG_RXRb_TRANS: Attagene TRANS-FACTORIAL HepG2 Assay for human Retinoid X Receptor beta (RXRb) (AID 2283013)
# In short: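 After a 24 h incubation with test chemical, transfected HepG2 cells carrying NR-Gal4 fusions and GAL4-UAS reporter transcription units yield RNA whose reporter cDNA is FAM-labelled, HpaI-cut and sized by capillary electrophoresis; increases over DMSO are scored.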
# Sequence of human Retinoid X Receptor beta (RXRb), RXRB (gene 6257) (P28702 whole entry, looked up, the tested form may be a part): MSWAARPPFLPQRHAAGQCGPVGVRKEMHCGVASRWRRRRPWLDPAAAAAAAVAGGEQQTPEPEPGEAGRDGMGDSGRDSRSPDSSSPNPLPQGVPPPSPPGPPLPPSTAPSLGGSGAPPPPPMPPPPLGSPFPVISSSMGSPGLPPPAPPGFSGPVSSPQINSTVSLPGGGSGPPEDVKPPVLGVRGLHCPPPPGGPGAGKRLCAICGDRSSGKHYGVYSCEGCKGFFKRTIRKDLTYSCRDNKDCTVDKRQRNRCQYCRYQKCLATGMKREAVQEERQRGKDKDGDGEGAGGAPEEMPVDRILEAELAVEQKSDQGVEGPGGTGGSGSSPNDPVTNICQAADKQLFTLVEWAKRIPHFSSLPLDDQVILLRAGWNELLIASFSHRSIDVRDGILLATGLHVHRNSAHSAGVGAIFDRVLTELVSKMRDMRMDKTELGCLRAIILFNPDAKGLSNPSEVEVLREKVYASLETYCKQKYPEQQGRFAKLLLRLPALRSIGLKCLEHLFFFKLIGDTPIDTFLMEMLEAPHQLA
# Sequence of E-selectin (Homo sapiens) (P16581 whole entry, looked up): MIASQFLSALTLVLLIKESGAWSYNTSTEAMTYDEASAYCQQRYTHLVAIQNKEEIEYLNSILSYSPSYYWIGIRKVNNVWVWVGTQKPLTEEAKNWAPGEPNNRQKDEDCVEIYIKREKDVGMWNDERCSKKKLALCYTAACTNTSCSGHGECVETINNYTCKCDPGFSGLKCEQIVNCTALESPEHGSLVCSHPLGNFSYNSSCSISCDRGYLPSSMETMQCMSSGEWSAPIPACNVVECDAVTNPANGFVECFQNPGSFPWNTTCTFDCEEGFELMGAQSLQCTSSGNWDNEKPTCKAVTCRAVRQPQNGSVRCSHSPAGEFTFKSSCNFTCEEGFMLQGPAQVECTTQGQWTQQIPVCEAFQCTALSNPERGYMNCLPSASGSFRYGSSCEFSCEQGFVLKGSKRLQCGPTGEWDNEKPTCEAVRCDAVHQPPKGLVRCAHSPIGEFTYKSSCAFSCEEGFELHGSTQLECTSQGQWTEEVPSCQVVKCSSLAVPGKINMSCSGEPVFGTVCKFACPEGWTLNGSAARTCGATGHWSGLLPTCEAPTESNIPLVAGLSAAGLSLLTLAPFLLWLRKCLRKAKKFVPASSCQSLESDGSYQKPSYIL
# Sequence of human Thyroid Receptor alpha (THRa1), THRA (gene 7067) (P10827 whole entry, looked up, the tested form may be a part): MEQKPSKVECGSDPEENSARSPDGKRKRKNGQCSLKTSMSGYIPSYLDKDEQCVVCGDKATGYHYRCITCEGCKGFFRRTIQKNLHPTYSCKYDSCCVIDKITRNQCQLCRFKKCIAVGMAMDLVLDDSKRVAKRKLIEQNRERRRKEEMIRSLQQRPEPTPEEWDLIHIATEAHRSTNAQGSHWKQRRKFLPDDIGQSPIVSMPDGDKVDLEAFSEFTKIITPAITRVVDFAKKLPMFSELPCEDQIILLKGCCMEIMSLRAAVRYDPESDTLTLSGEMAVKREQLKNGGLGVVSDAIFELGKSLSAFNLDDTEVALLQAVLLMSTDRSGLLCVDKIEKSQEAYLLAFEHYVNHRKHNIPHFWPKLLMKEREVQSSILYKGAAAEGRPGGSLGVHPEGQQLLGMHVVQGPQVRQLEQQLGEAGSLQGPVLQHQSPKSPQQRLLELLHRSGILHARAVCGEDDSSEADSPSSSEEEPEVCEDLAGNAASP
# Sequence of Retinoic acid receptor RXR-alpha (Homo sapiens) (P19793 whole entry, looked up, the tested form may be a part): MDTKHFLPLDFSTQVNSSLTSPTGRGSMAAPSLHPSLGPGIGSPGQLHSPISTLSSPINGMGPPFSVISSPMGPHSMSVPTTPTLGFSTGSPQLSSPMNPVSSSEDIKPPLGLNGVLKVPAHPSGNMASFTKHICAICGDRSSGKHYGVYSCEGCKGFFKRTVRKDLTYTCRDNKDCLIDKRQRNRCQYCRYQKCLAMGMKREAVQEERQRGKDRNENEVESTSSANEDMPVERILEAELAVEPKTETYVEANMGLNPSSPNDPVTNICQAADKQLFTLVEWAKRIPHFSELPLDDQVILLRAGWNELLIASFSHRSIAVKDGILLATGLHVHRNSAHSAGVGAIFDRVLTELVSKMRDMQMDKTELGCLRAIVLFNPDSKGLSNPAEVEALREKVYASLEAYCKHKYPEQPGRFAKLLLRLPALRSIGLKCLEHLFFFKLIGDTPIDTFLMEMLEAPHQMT
compound,measurement,setting,value
O=c1c2ccccc2oc2ccccc12,outcome,[1],inactive
same,outcome,[2],inactive
same,outcome,[3],inactive
same,AC50,[4],0.173 µM (active)
same,outcome,[5],inactive
same,outcome,[6],inactive
same,outcome,[7],inactive
same,outcome,[8],inactive
CC1=NN(c2cc(S(=O)(=O)O)ccc2Cl)C(=O)C1N=Nc1ccccc1 (stereo not drawn),outcome,[1],inactive
same,outcome,[2],inactive
CCCCCCOC(=O)C(C)CC (stereo not drawn),outcome,[1],inactive
same,outcome,[2],inactive
O=C(c1ccccc1)c1ccc(O)c(O)c1O,outcome,[1],inactive
same,outcome,[2],inactive
CCCCCCCCC(=O)OCC,outcome,[1],inactive
same,outcome,[9],inactive
same,outcome,[2],inactive
CC1OC1C1CCC2(C)OC2C1 (stereo not drawn),outcome,[1],inactive
same,outcome,[3],inactive
same,outcome,[4],inactive
same,outcome,[5],inactive
same,outcome,[6],inactive
same,outcome,[7],inactive
same,outcome,[8],inactive
CC(=O)OCC(=O)[C@@]12N=C(C)O[C@@H]1C[C@H]1[C@@H]3CCC4=CC(=O)C=C[C@]4(C)[C@H]3[C@@H](O)C[C@@]12C,AC50,[1],16.7 µM (active)
same,AC50,[9],1.62 µM (active)
same,outcome,[2],inactive
N[C@H]1C(O)O[C@H](CO)[C@H](O)[C@@H]1O (stereo partly drawn),outcome,[1],inactive
same,outcome,[2],inactive
COCc1c(C(C)C)nc(C(C)C)c(/C=C/[C@@H](O)C[C@@H](O)CC(=O)O)c1-c1ccc(F)cc1,outcome,[1],inactive
same,outcome,[9],inactive
same,outcome,[4],inactive
same,AC50,[5],4.73 µM (active)
same,AC50,[6],0.106 µM (active)
same,AC50,[7],0.0685 µM (active)
same,outcome,[8],inactive
CCOc1ccc(N)c([N+](=O)[O-])c1,outcome,[1],inactive
same,outcome,[9],inactive
same,outcome,[2],inactive
NC(=O)NNC(N)=O,outcome,[1],inactive
same,outcome,[2],inactive
C#CC1(O)CC[C@H]2[C@@H]3CCC4=CCCC[C@@H]4[C@H]3CC[C@@]21C (stereo partly drawn),outcome,[1],inactive
same,outcome,[9],inactive
same,outcome,[2],inactive
same,AC50,[3],8.71 µM (active)
same,AC50,[4],35.5 µM (active)
same,AC50,[5],11 µM (active)
same,AC50,[6],10.8 µM (active)
same,AC50,[7],10.2 µM (active)
same,AC50,[8],12.9 µM (active)
CCc1nccnc1C,outcome,[1],inactive
same,outcome,[2],inactive
Oc1ccc(Cl)cc1Cc1cc(Cl)ccc1O,outcome,[1],inactive
same,AC50,[9],6.46 µM (active)
same,outcome,[2],inactive
O=C(O)Cc1c(Cl)ccc(Cl)c1Cl,outcome,[1],inactive
same,outcome,[2],inactive
CC(C)=CCC[C@H](C)CCO,outcome,[1],inactive
same,outcome,[2],inactive
CCN(CCC#N)c1ccc(N=Nc2c(Cl)cc([N+](=O)[O-])cc2Cl)cc1,outcome,[1],inactive
same,outcome,[2],inactive
CCO[Si](CCCN=C=O)(OCC)OCC,outcome,[1],inactive
same,outcome,[2],inactive
same,outcome,[3],inactive
same,outcome,[4],inactive
same,outcome,[5],inactive
same,outcome,[6],inactive
same,outcome,[7],inactive
same,outcome,[8],inactive
C=CCOc1c(Br)cc(Br)cc1Br,AC50,[1],56.2 µM (active)
same,AC50,[9],6.51 µM (active)
same,AC50,[3],20 µM (active)
same,AC50,[4],20 µM (active)
same,AC50,[5],20 µM (active)
same,AC50,[6],24.8 µM (active)
same,outcome,[7],inactive
same,outcome,[8],inactive
O=S(=O)(Oc1ccc(Cl)cc1Cl)c1ccccc1,outcome,[1],inactive
same,outcome,[9],inactive
same,outcome,[2],inactive
c1ccc(-c2ccccn2)nc1,outcome,[1],inactive
same,outcome,[2],inactive
same,outcome,[3],inactive
same,outcome,[4],inactive
same,outcome,[5],inactive
same,outcome,[6],inactive
same,outcome,[7],inactive
same,outcome,[8],inactive
Cc1ccc(C(C)c2ccc(C)c(C)c2)cc1C,outcome,[1],inactive
same,outcome,[9],inactive
same,outcome,[2],inactive
O=C(O)c1cc(Cl)cc([N+](=O)[O-])c1Cl,outcome,[1],inactive
same,outcome,[2],inactive
Cc1oncc1C(=O)Nc1ccc(C(F)(F)F)cc1,outcome,[1],inactive
same,outcome,[2],inactive
CCCCCCCCc1ccc(Nc2ccc(CCCCCCCC)cc2)cc1,outcome,[1],inactive
same,outcome,[9],inactive
same,outcome,[2],inactive
same,outcome,[3],inactive
same,outcome,[4],inactive
same,outcome,[5],inactive
same,outcome,[6],inactive
same,outcome,[7],inactive
same,outcome,[8],inactive
O=P(O)(O)Oc1ccccc1,outcome,[9],inactive
CCCCCC/C=C/C=O,outcome,[9],inactive
Cc1ccc(N)c([N+](=O)[O-])c1,outcome,[9],inactive
CCc1c(C(=O)O)c(=O)cnn1-c1ccc(Cl)cc1,outcome,[9],inactive
CC(C)=CCC/C(C)=C\C#N,outcome,[9],inactive
CC(=O)c1ccc[nH]1,outcome,[9],inactive
same,outcome,[2],inactive
O=C(OCC1CCC2OC2C1)C1CCC2OC2C1 (stereo not drawn),outcome,[9],inactive
C=C1[C@H]2CC[C@@H]3[C@H]2C(C)(C)CCC[C@]13C,outcome,[9],inactive
CCCCC/C=C\CCC=O,outcome,[9],inactive
C=C(C)C(=O)OCCOc1ccccc1,outcome,[9],inactive
CCCCC/C=C\C/C=C\CCCCCCCC(=O)OC,outcome,[1],inactive
same,AC50,[3],29.6 µM (active)
same,AC50,[4],20 µM (active)
same,AC50,[5],34.4 µM (active)
same,AC50,[6],28.7 µM (active)
same,outcome,[7],inactive
same,AC50,[8],31.4 µM (active)
Cn1c(=O)[nH]c2ncn(C)c2c1=O,outcome,[9],inactive
CC(C)(C)c1ccc(OC(=O)c2ccccc2O)cc1,AC50,[9],177 µM (active)
CC(C)CC(O)Cc1ccccc1 (stereo not drawn),outcome,[9],inactive
same,outcome,[2],inactive
O=S(=O)(O)c1ccc2cc(O)c(S(=O)(=O)O)cc2c1,outcome,[9],inactive
Cc1cc(C)c(C)cc1C,outcome,[9],inactive
N#CCc1ccc(Cl)cc1Cl,outcome,[9],inactive
C=C1C2CCC(C2)C1(C)C (stereo not drawn),outcome,[9],inactive
CCCCCCCCCCCCCCCC[n+]1ccccc1,outcome,[9],inactive
O=S(=O)(O)CC(O)CCl (stereo not drawn),outcome,[9],inactive
C=C(C)[C@@H]1CCC2=CCC[C@@H](C)[C@]2(C)C1,AC50,[9],47.6 µM (active)
CC(C)(Oc1ccc(C2CC2(Cl)Cl)cc1)C(=O)O (stereo not drawn),outcome,[9],inactive
same,outcome,[2],inactive
COc1ccc(-c2coc3cc(O)ccc3c2=O)cc1,outcome,[9],inactive
O=C(O)c1cc2ccccc2nc1C(=O)O,outcome,[9],inactive
Cc1ccc(C(C)(C)C)cc1,outcome,[9],inactive
same,outcome,[2],inactive
CCCOCCOCCOCCO,outcome,[9],inactive
FC(F)=C(F)OC(F)(F)C(F)(F)C(F)(F)F,outcome,[9],inactive
O=c1c2ccccc2nnn1CCl,outcome,[9],inactive
CC[C@H]1OC(=O)[C@H](C)[C@@H](O[C@H]2C[C@@](C)(OC)[C@@H](O)[C@H](C)O2)[C@H](C)[C@@H](O[C@@H]2O[C@H](C)C[C@H](N(C)C)[C@H]2O)[C@](C)(O)C[C@@H](C)C(=NOCOCCOC)[C@H](C)[C@@H](O)[C@]1(C)O,outcome,[9],inactive

# From PubChem BioAssay (EPA / NIEHS)
